UHRF1 MBD2 ctr: UHRF1 methyl-DNA binding inhibition; Q96T88; UHRF1 binding to methylated oligo, TR-FRET; inhibition, % at 4.4 µM; 0.75% of 370,000 active; in the data active = inhibition above about 21%;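 also: UHRF1 SRA domain binding a hemimethylated CpG hairpin DNA probe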
PRMT1 inh: blocks human protein arginine methyltransferase 1; recombinant PRMT1, activity-based probe fluorescence polarization; inhibition, % at 2.79 µM; 1.3% of 370,000 active;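 active = inhibition above about 21% made by adding two undisclosed values, limit read from the data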
Target sequence (Q99873 whole entry, looked up): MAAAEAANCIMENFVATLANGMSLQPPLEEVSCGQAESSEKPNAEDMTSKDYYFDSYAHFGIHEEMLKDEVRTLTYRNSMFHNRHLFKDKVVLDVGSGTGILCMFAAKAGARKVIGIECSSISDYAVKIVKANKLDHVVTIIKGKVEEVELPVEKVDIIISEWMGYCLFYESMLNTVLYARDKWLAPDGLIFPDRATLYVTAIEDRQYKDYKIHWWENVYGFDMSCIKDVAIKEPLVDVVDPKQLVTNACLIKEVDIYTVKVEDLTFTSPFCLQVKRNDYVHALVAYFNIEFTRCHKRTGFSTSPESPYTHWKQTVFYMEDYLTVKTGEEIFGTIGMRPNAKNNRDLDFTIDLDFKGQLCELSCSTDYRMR
LEDGF integ inh: blocks HIV-1 LEDGF/p75-dependent DNA integration | TR-FRET IN-LEDGF/p75 DNA integration, Eu/Cy5 | inhibition, % at 3.7 µM | 0.64% of 370,000 active;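 active = inhibition above the screen-wide mean plus 3 SD, cut at about 13% in these data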;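 also: signal is the Cy5 over europium emission ratio at 671 and 618 nm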
MBD2 DNA inh: blocks human MBD2 binding to methylated DNA | AID 686964 | 0.31% of 370,000 active | inhibition, % at 4.4 µM | Q9UBB5 | TR-FRET, MBD2 binding to methylated oligonucleotide; in the data active = inhibition above about 13%
UHRF1 DNA bind: inhibits human UHRF1 binding to methylated oligonucleotide, MBD2 counter-screen | shares compounds with MBD2 DNA inh | TR-FRET | inhibition, % at 4.4 µM | 25% of 1,000 active | AID 720530; in the data active = inhibition above about 21%;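 also: UHRF1 SRA domain binding a labeled hemimethylated CpG hairpin DNA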
MBD2 DBD conf: confirmation of human MBD2-DBD methylated oligonucleotide binding inhibitors. shares compounds with MBD2 DNA inh. TR-FRET MBD2-DBD binding to methylated oligonucleotide. inhibition, % at 4.4 µM. 26% of 1,000 active
IN multimer act: counter-screen for LEDGF/p75 integration inhibitors: HIV-1 integrase multimerization activators. shares compounds with LEDGF integ inh. TR-FRET HIV-1 integrase multimerization, biochemical. activation, % at 7.7 µM. 17% of 2,000 active. AID 1053131; in the data active = activation above about 8.9%
TRFRET interf: counter-screen for LEDGF/p75 integration inhibitors: TR-FRET optical interference | 2,000 tested, under 10 active | shares compounds with LEDGF integ inh | inhibition, % at 7.7 µM | AID 1053135 | TR-FRET optical interference counterscreen, HIV-1 IN multimerization;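 active = inhibition above the mean over all tested compounds plus 3 SD, which no compound reached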
IN-LEDGF confirm: confirmation of HIV-1 LEDGF/p75-dependent integration inhibitors; shares compounds with LEDGF integ inh; 36% of 2,000 active; AID 1053136; inhibition, % at 3.7 µM; TR-FRET LEDGF/p75-dependent HIV-1 integration, biochemical
A number is an active result; - = inactive; . = no result shown. This is a sample that favours compounds with a hit; in the whole collection about 2.5% have one here. Rule as the data show it, unless noted: active = inhibition above about 14%; inactive = the rest.

SMILES	UHRF1 MBD2 ctr	PRMT1 inh	LEDGF integ inh	MBD2 DNA inh	IN multimer act	TRFRET interf	IN-LEDGF confirm	others
COC(=O)c1ccc(Cn2ccc3ccc(-c4ccc5ccn(C(=O)c6ccccc6C)c5c4)cc32)cc1	-	-	-	-	.	.	.
CCCCCCN1C[C@@H](O)[C@H](n2cc(COC(=O)c3ccccc3)nn2)C[C@@H]1c1ccc(OC)cc1	-	-	-	-	.	.	.
CCOC(=O)C1(C)CCN1C(=O)c1cccnc1Oc1ccccc1 (configuration not stated)	-	-	-	-	.	.	.
Cc1ccnc(NS(=O)(=O)c2ccc(NC(=O)C3C4C=CC(C4)C3C(=O)O)cc2)n1 (configuration not stated)	-	-	-	-	.	.	.
CCC(Sc1nc2ccccc2[nH]1)C(=O)Nc1cc(C)on1 (configuration not stated)	-	-	29	-	-	-	-
Cc1c(F)cccc1NC(=O)CCCCCC1NC(=O)NC1C (configuration not stated)	-	-	78	-	-	-	89
CC1CCN(CCCNC(=O)C2CC(=O)N(C3CCCCCC3)C2)CC1 (configuration not stated)	-	-	-	-	.	.	.
CN(C(=O)CCc1nnc(CCCCc2ccccc2)o1)C1CCOCC1	-	-	-	-	.	.	.
O=C(NCc1ccccn1)c1ccccc1OCc1ccccc1Cl	-	-	-	-	.	.	.
O=C(Cn1cncn1)N/N=C/c1cccnc1	-	-	-	-	.	.	.
CC1Cc2ccccc2N1C(=O)c1ccc(F)c(S(=O)(=O)N2CCOCC2)c1 (configuration not stated)	-	-	26	-	-	-	-
N=C1c2ccccc2CN1NC(=O)c1cccc(S(=O)(=O)N2CCCC2)c1	-	-	89	-	-	-	-
Oc1ccc(NCc2cccc(OCc3ccccc3)c2)cc1	-	-	16	-	8.9	-	41
COCCNC(=O)c1ccc(Cl)c(S(=O)(=O)Nc2cccc(C)c2C)c1	-	-	-	-	.	.	.
CC(C(=O)O)N1C(=O)/C(=C/C=C/c2ccco2)SC1=S (configuration not stated)	101	56	93	101	48	-	88	UHRF1 DNA bind=103;MBD2 DBD conf=110
Cc1cc(C)c(OC2(c3ccccc3)OC(=O)c3ccccc32)c(C)c1 (configuration not stated)	-	-	31	-	-	-	-
CC1(C(=O)NCc2ccco2)Cc2c(-c3ccc(C(N)=O)cc3)ccnc2O1 (configuration not stated)	-	-	-	-	.	.	.
COc1ccc(C(=O)NC(=S)N(Cc2ccccc2)Cc2ccccc2)cc1	-	-	15	-	-	-	-
COc1ccc(NS(=O)(=O)c2ccc(N3CC(O)=C(c4ccccc4)C3=N)cc2)cc1	-	-	-	-	.	.	.
c1ccc(CNc2ccc(N3CCOCC3)cc2)cc1	-	-	15.2	-	-	-	-
CCOC(=O)/C=C1/SCC(=O)N1CC(=O)Nc1ccccc1OC(F)F	-	-	-	-	.	.	.
O=C(COC(=O)c1ccccc1)Nc1ncc([N+](=O)[O-])s1	44	25	15	15	-	-	34	UHRF1 DNA bind=48;MBD2 DBD conf=18
CN(C)c1ccccc1C(=O)N1CCCC(C(=O)c2ccc3ccccc3c2)C1 (configuration not stated)	-	-	-	-	.	.	.
CCN(CC(=O)Nc1c(F)cccc1F)C(=O)c1cc([N+](=O)[O-])ccc1N1CCOCC1	-	-	-	-	.	.	.
CCOc1ccc(NC(=O)c2sc3nc(N4CCOCC4)c4c(c3c2N)CC(C)(C)OC4)cc1	-	-	-	-	.	.	.
SMILES	UHRF1 MBD2 ctr	PRMT1 inh	LEDGF integ inh	MBD2 DNA inh	IN multimer act	TRFRET interf	IN-LEDGF confirm	others
COc1ccc(CNC(=O)CSC(=S)N2CCCC2)cc1	-	-	-	-	.	.	.
O=C(Nc1ccccc1Cl)NC1CCCCCCC1	-	-	-	-	.	.	.
NS(=O)(=O)c1ccc(CCNC(=O)c2ccc(Cl)nc2)cc1	-	-	16	-	-	-	-
C=CCSc1nc2sc3c(c2c(=O)n1-c1ccc(C)cc1)CCN(C)C3	-	-	34	-	-	-	-
Cc1ccc(Sc2ncccc2C(=O)NC2CCCCCC2)cc1C	-	-	-	-	.	.	.
CC(=O)C[C@@H]1OC[C@H](Cc2ccccc2)N1S(=O)(=O)c1ccc(C)cc1	-	-	-	-	.	.	.
C[C@H]1CN([C@@H](C)CO)C(=O)CCCn2nncc2CO[C@@H]1CN(C)Cc1ccccc1C(F)(F)F	-	-	-	-	.	.	.
COc1ccc(CC(=O)OC(C)CN2CCCCC2)cc1 (configuration not stated)	-	-	15	-	-	-	-
C=CCSC1=N/C(=C\C=C\c2ccco2)C(=O)S1	75	44	62	43	-	-	75	UHRF1 DNA bind=40;MBD2 DBD conf=17
OC(c1cccc(Cl)c1)c1nc(-c2ccoc2)cs1 (configuration not stated)	-	-	-	-	.	.	.
CCOC(=O)c1ccc(-c2c(-c3ccc4c(c3)OCO4)noc2C)cc1F	-	-	-	-	.	.	.
CC(C)C1Nc2ccc(C(=O)O)cc2C2C=CCC21 (configuration not stated)	30	-	17	14	-	-	24	UHRF1 DNA bind=-;MBD2 DBD conf=-
CCN1CCN(C(c2ccccc2)c2nnnn2Cc2ccc3c(c2)OCO3)CC1 (configuration not stated)	-	-	25	-	-	-	-
CC1NC(=O)NC1CCCCCC(=O)Nc1ccc(F)cc1 (configuration not stated)	-	-	84	-	-	-	93
C=CCn1c(SCc2c(Cl)cccc2Cl)nnc1-c1cccc(C)c1	-	-	-	-	.	.	.
COc1ccc(C2=NN(c3ccccc3)C(=O)/C2=C\c2ccc(O)c(OC)c2)cc1	-	-	17	-	-	-	-
COc1ccc(Cl)cc1Nc1nc(NCCO)nc(N2CCCC2)n1	72	-	24	17	-	-	-	UHRF1 DNA bind=-;MBD2 DBD conf=-
O=C(COC(=O)Cn1cnc2ccccc21)Nc1ccc(F)c(F)c1	-	-	-	-	.	.	.
COc1cc(C=c2c3ccccc3n3c2cc(-c2ccccc2)[n+]3C)cc(OC)c1OC	-	-	29	-	-	-	48
O=[N+]([O-])c1cccc(/C=C/c2ccncc2)c1	-	-	19	-	-	-	-
O=C1/C(=C\c2ccco2)SC(=S)N1c1ccccc1	-	-	21	-	-	-	21
O=C1/C(=C/C=C/c2ccco2)SC(=S)N1NS(=O)(=O)c1ccccc1	97	53	71	69	20	-	76	UHRF1 DNA bind=88;MBD2 DBD conf=51

Screening data: PubChem BioAssay, The Scripps Research Institute Molecular Screening Center
